Source: PubChem
A selection: hits, their analogues and other compounds. The true share with any hit is near 9%.
BAZ2B block – blocks human BAZ2B | Q9UIF8 | AlphaScreen BAZ2B-H3K14Ac peptide displacement | Potency, µM (doses to about 114 µM), for inactives: at the top dose activity change, negative = inhibition, most hits filed as inhibitors | 4.4% of 360,000 active | AID 504333; further: on the % scale 0 is the no-effect control and ±100 the full control effect; nearly all actives have a fitted effect of over 60% in size
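Inhibition is scored as reduced AlphaScreen emission. The BAZ2B/b-H3(5-23)K14Ac complex (50 nM each) in PBS pH 7.4, 0.01% Tween-20 meets compound (up to 110 uM) for 30 min at RT before bead addition.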
HP1b binding inh – inhibitors of HP1-beta chromodomain binding to methylated histone tails. P83916. AlphaScreen HP1-beta / biotin-H3K9me3 peptide binding. Potency, µM (doses to about 114 µM), inactives show at the top dose activity change, negative = inhibition, actives largely listed as inhibitors. 0.56% of 390,000 active; further: nearly all actives have a fitted effect of over 70% in size
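Compound inhibition of the preformed complex between 50 nM HP1-beta and 50 nM biotinylated H3K9me3 peptide was read by AlphaScreen. Buffer was PBS pH 7.4 with 0.01% Tween-20. Incubations ran 30 min at room temperature, with 10 ug/mL donor/acceptor beads.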
PLK1 PBD inh – inhibitors of human PLK1 polo-box domain binding | P53350 | 2.8% of 360,000 active | AID 720504 | Plk1 PBD binding of FITC phosphopeptide, fluorescence polarization | Potency, µM, without a hit: max response, negative = inhibition, hits mostly inhibitors; further: series mostly up to about 57 µM; on the % scale 0 is the no-effect control and ±100 the full control effect; nearly all actives have a fitted effect of over 65% in size
JMJD2A Tudor – inhibitors of human JMJD2A Tudor domain | O75164 | AlphaScreen JMJD2A-Tudor / H3K4me3 peptide binding | Potency, µM (titrated, usually from 114 µM), for inactives: top-dose activity change, negative = inhibition, actives largely listed as inhibitors | 4.4% of 390,000 active; further: on the % scale 0 is the no-effect control and ±100 the full control effect; nearly all actives have a fitted effect of over 50% in size
Target sequence (O75164 whole entry, looked up, the tested form may be a part): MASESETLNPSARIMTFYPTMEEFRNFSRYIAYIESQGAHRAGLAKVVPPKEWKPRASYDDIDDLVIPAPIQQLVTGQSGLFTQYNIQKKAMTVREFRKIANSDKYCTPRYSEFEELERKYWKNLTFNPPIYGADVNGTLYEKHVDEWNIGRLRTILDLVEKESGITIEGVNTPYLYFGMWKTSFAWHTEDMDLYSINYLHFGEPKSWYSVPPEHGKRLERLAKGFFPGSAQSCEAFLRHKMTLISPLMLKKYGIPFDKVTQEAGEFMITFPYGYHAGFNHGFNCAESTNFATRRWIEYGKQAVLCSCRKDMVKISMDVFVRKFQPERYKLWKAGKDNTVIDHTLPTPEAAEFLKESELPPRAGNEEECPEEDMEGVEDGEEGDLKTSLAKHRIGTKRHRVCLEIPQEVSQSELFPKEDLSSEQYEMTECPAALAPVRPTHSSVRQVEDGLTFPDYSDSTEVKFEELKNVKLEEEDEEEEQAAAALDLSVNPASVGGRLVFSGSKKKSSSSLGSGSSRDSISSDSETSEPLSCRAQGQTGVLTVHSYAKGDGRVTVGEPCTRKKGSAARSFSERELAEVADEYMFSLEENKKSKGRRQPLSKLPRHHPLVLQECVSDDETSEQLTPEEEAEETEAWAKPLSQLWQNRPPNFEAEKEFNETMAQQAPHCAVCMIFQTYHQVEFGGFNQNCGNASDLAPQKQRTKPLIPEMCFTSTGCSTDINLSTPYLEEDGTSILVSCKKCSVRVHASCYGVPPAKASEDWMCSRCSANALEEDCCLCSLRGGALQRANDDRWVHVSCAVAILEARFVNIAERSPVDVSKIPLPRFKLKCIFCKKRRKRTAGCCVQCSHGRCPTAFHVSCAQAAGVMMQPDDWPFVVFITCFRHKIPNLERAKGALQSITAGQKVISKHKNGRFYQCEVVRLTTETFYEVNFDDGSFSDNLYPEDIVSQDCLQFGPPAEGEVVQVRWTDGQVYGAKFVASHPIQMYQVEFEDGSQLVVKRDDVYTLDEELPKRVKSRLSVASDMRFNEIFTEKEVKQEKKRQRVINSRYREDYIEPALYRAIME
G9a block – inhibitors of human histone lysine methyltransferase G9a. G9a H3K9 monomethylation, AlphaScreen, 2 h. Potency, µM (doses to about 102 µM), inactives show at the top dose activity, negative = inhibition, hits mostly inhibitors. 8.8% of 350,000 active. Q96KQ7; further: on the % scale 0 is the no-effect control and ±100 the full control effect; nearly all actives have a fitted effect of over 75% in size
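Quantitative HTS format: methyltransferase activity on a biotin-tagged H3K9 peptide is measured by AlphaScreen, using a rabbit anti-monomethyl-H3K9 antibody with streptavidin donor and anti-IgG acceptor beads. Final levels are 20 nM enzyme, 500 nM peptide, 20 uM SAM; 2 h RT.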
ALOX12 inh – ALOX12 (human) lipoxygenase inhibition; Potency, µM (series often up to 108 µM), inactives show at the top dose activity change, negative = inhibition, usual class: inhibitors; purified 12hLO, xylenol orange hydroperoxide absorbance; 1.1% of 580,000 active; P18054; further: on the % scale 0 is the no-effect control and ±100 the full control effect
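Hydroperoxide product was detected by ferrous iron/xylenol orange as the 573 to 405 nm absorbance ratio. Arachidonic acid at 40 uM (final) was turned over for 30 min at room temperature by 150 nM human 12hLO, pH 7.0 Hepes buffer, after 15 min compound preincubation.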
* hit, by the source's call; ? = inconclusive; . = no result given; [ ] = remark or other dose. The call rests on the fitted dose curve; in most records, active means well fitted curve in the direction sought with a large enough effect; inconclusive means small, poorly fitted or top-dose-only effect, or another doubt; inactive means no such curve, though single readings can be large; an effect the other way counts as inactive or inconclusive. Potency means the concentration at half of the fitted maximal effect.

SMILES | BAZ2B block | HP1b binding inh | PLK1 PBD inh | JMJD2A Tudor | G9a block | ALOX12 inh
Cc1cc(O)c(-c2cc(C(=O)Nc3cccnc3)[nH]n2)cc1C | -15% | 21% | 3% | -11% | 5% | 14%
Cc1ccc(NC(=O)N/C=C/c2ccc(Cl)cc2)cc1 | -36%[57.1 µM] | 7% | 27µM* | -22%[11.4 µM] | 10% | ?
CCN(C(=O)c1cnc(N2CCOCC2)c2ccccc12)c1cc(C)ccc1C | 1% | 25%[57 µM] | . | -8% | 9%[59 µM] | 11%
COc1cc(C(CC(=O)Nc2ccccn2)N2Cc3ccccc3C2=O)cc(OC)c1OC (stereo unspecified) | 0% | 31% | -3% | -11% | 0% | 0%
CCCCn1c(-c2cc(Cl)ccc2OC)n[nH]c1=S | -5% | -15% | -20% | 13µM* | 2µM* | ?
Cc1cc(C(=O)c2ccc(C(C)(C)C)cc2)c(NC(=O)CCl)s1 | -32% | -11% | -11% | ? | 32µM* | -25%
Oc1ccc(Br)cc1/C=N/n1c(-c2ccccc2)n[nH]c1=S | ? | -14% | ? | ? | . | ?
COc1ccc(C2C(C(=O)Nc3cc(C)on3)c3ccccc3C(=O)N2C)cc1 (stereo unspecified) | -30% | ? | 24µM* | -28%[57.1 µM] | ? | -7%
COC(=O)c1ccccc1NC(=O)Cc1noc2ccc(C)cc12 | -12% | 0% | . | -29% | -2%[59 µM] | -1%
CCCNC1=C(N(C(C)=O)c2cccc(F)c2)C(=O)c2ccccc2C1=O | -43% | -15% | -2% | -25% | 4%[59 µM] | 7%
COc1ccc2c(c1)CCc1c-2n[nH]c1C(=O)N1CCc2nc3cc[nH]n3c(=O)c2C1 | . | . | . | . | . | 34%
Cc1sc(NC(=O)/C=C/c2cccs2)c(C#N)c1C | . | . | . | . | . | 7.9µM*
CC(=O)Nc1cccc(OCc2cccc(C3Nc4ccccc4C(=O)N3Cc3ccco3)c2)c1 (stereo unspecified) | . | . | . | 32µM* | . | .
COc1ccc(-c2nc(CCNC(=O)c3ccco3)cs2)cc1OC | -9% | 15% | -3% | -16% | ? | -1%
Cc1ccc(NCCC(=O)c2cccs2)cc1 | ? | -15% | -12% | 50µM* | 50µM* | 3%
O=C(/C=C/c1ccco1)Nc1cccnc1Cl | -13% | 5% | -12% | -6% | 79µM* | 0%
O=C1NCCN1Cc1ccccc1F | -37% | 12% | 1% | -4% | 45µM* | 21%
O=C(CSc1nnc(-c2ccco2)n1C1CCCCC1)Nc1ccccc1C(=O)NC1CC1 | . | . | . | . | . | 0%
CO[C@H]1C(=O)N(C2CCN(C(=O)c3ccc4[nH]ccc4c3)CC2)[C@H]1c1ccncc1 | . | . | . | . | . | 41%
Cc1c(F)cccc1NS(=O)(=O)c1ccc2c(c1)c(C)cc(=O)n2C | 50µM* | 41% | 0% | -7% | 5% | 7%
CCn1nnc(NC(=O)c2ccc(-c3ccc(Cl)cc3)o2)n1 | -6% | 33% | -16% | ? | 45µM* | 0%
COc1ccc2c(c1)NC(c1cc(Cl)cc(Cl)c1O)c1cccn1-2 (stereo unspecified) | -10% | 26% | -6% | -16% | ? | 32µM*
COc1cc(NC(=O)CN2C(=O)CCc3cc(Br)ccc32)cc(OC)c1OC | -11% | 12%[57 µM] | . | -27% | 6%[59 µM] | -23%
COc1cc2c(cc1OC)C1O[C@](CCCCN3C(=O)c4ccccc4C3=O)(C2)Oc2c1c(=O)oc1ccc(F)cc21 | 8.9µM* | . | . | . | ? | .
COc1cccc(C2C(C(=O)c3sc(C)nc3C)=C(O)C(=O)N2CCN2CCOCC2)c1 (stereo unspecified) | -5% | 23% | -3% | ? | 50µM* | ?
SMILES | BAZ2B block | HP1b binding inh | PLK1 PBD inh | JMJD2A Tudor | G9a block | ALOX12 inh
COc1cc2c(cc1C1C(C#N)=C(N)OC3=C1C(=O)CC(C)(C)C3)OCO2 (stereo unspecified) | -8% | 31% | -12% | -24% | -6%[0.501 µM] | 0%
CCC(CC)c1nnc(NC(=O)c2ccco2)s1 | -19% | -19% | 21µM* | -11% | 45µM* | -21%
O=C(NCCCc1ccccc1)c1cccc(NC(=O)c2ccccc2)c1 | . | 29% | -4% | -1% | . | ?
CC(=O)c1sc2nc(-c3ccco3)ccc2c1N | 50µM* | ? | 11µM* | 79µM* | . | ?
O=c1cc2c(nn1Cc1ccc(Cl)cc1)-c1ccccc1CC2 | 27% | 62% | -3% | 14% | 82% | 0%
O=C1c2ccccc2C(=O)N1c1cccc2cnccc12 | . | . | . | -4% | . | .
CC1=C(C#N)C(=O)NC(=O)/C1=C\c1ccc(-c2ccc(C)cc2[N+](=O)[O-])o1 | 45µM* | ? | 8.4µM* | 32µM* | 18µM* | 11µM*
Cc1nnc(SCC(=O)Nc2ccc3c(c2)OCCO3)n1CC1CCCO1 (stereo unspecified) | 4% | 54% | -22% | -2% | 22%[59 µM] | 10%[57.4 µM]
CCOc1ccc(NC(=O)Cn2cc(C(C)=O)c3ccccc32)cc1 | -8% | 69% | -15% | -2% | -9% | 1%
C=CCc1cccc(/C=N/NC(=O)C(=O)Nc2ccc(C)cc2)c1O | -7% | 6% | ? | -22%[11.4 µM] | ? | 3%
CN(C)[C@@H]1[C@@H](NC(=O)c2ccc(N3CC(=O)NC3=O)cc2)[C@H]2CCO[C@H]21 | . | . | . | . | . | 23%
CCCCCSc1nnc2c(n1)OC(c1ccc(C)s1)N(C(C)=O)c1ccccc1-2 (stereo unspecified) | -38% | -8% | . | ? | ? | -30%
COc1cccc(CN2CCNC(=O)C2CC(=O)N(C)CCc2ccccn2)c1OC (stereo unspecified) | -1% | . | . | . | -28% | .
Cc1ccc(CNC(=O)Cc2c(C(=O)O)c(C)cn2C)cc1 | -15% | 26% | . | -6% | 8%[59 µM] | -11%
O=C1Nc2ccccc2/C1=C\C(=O)c1ccccc1 | -26% | -15% | 19µM* | ? | 25µM* | ?
CC12CCC(=O)N1C(C(=O)Nc1nc3ccc(Cl)cc3s1)CS2 (stereo unspecified) | -33% | 8% | -24% | ? | 45µM* | ?
O=C(NC1CCCCC1)n1c(=O)oc2ccc(Cl)cc21 | -2% | 29% | 6µM* | -17% | 7%[59 µM] | -11%
Cc1cc(C)c(CNC(=O)c2nc(-c3cccc(C(F)(F)F)c3)cc3[nH]ccc23)c(=O)[nH]1 | . | . | . | . | . | -1%
Cn1c(CCN2CCCCC2)nc2cc(NC(=O)COc3ccc([N+](=O)[O-])cc3)ccc21 | -6% | 19% | -7% | -12% | ? | 3%
C[C@]12CCC3C(CC[C@H]4CCCC[C@]34C)C1CC[C@@]2(O)CNCCO (stereo partly specified) | -1% | -8% | -3% | -9% | -5% | -21%
CC(CCC(=O)O)C1CCC2C3CC[C@H]4CC(O)CC[C@@]4(C)C3C=C[C@]12C (stereo partly specified) | . | . | . | . | -23%[2.33 µM] | .
COc1cccc2c1C(=N)c1c(O)c3c(c(O)c1C2=O)CC(O)(C(C)=O)CC3OC1CC(N)C(O)C(C)O1 (stereo unspecified) | . | ? | -11% | 40µM* | . | .
CCCCn1nnc(NC(=S)NC(=O)c2cccs2)n1 | -3% | -27% | -22% | ? | 10µM* | ?
CC1CCN(C(=O)c2cc(-c3ccccc3O)on2)CC1 | 8% | 27% | -18% | -24% | -22% | -1%
